Screen size: about 69,000 compounds; about 8,600 (12%) showed an effect of 50% or more. For the sample, strong results were picked, then their nearest neighbours and some compounds at random.

The subject of this test is Plasmodium berghei. The experiment in a line: Screen against P. berghei liver stage (PbLuc), transformed with Luciferase, at 10uM. The class given is functional, HepG2. Particulars: tested at 10 uM.
Take `Cc1cc(C)c(CNC(=O)NCCNc2ccccn2)c(=O)[nH]1`: the INHIBITION was found to be 46.1%.

For `O=C(Cc1ccccc1C(F)(F)F)N1CCC2(CC1)OCCCC2O` (stereo not drawn), the INHIBITION is 13.2%.

As to `COc1ccc(CN2CCn3cc(CNC(=O)C4CCC4)nc3C2)cc1`, the INHIBITION is listed as 19.5%.

On to `CS(=O)(=O)NCc1cncc2c1CCN(C(=O)c1ccccn1)C2`, for which the INHIBITION was 16.4%.

As for `Cn1cc(-c2ncc3c(c2C(=O)O)CCN(Cc2ccccn2)C3)cn1`, the INHIBITION is given as 29.4%.

Consider `Cc1ccccc1-c1cncc(C2CCN(Cc3ccccn3)CC2)n1`, for which the INHIBITION came out at 19.6%.

On to `CN(C1CCc2ccccc2C1)S(C)(=O)=O` (stereo not drawn), for which the INHIBITION is 53.5%.

With `COCC(=O)N1CCC2(CC1)CN(S(C)(=O)=O)Cc1ccccc1O2`, the INHIBITION came out at 14.94%.

Regarding `O=C(NCCCC(=O)N1Cc2ccccc2C1)NCc1cccnc1`, the INHIBITION is 66.3%.

As to `CC(C)c1cc(NC(=O)CN2CCCC(Cn3cncn3)C2)on1` (stereo not drawn), the INHIBITION is on record as 5.58%.

For the compound `CC(C)CC(=O)N1CCCC1c1nccnc1Nc1ncccn1` (stereo not drawn), the INHIBITION amounted to 32.3%.

With `c1csc(CN2CCC3(CCOCC3COCC3CC3)CC2)n1` (stereo not drawn), the INHIBITION was found to be -18.2%.

Consider `COc1ccccc1OC1CCN(C(=O)C2CCCN(C)C2)CC1` (stereo not drawn), for which the INHIBITION is reported as 62.8%.

On to `CN(CC(=O)N1CCN(c2cnccn2)CC1)c1ccc(Cl)cn1`, for which the INHIBITION was -1.38%.

Consider `CCc1nc(N2CCC3(CCC(=O)N(CCCO)C3)CC2)no1`, for which the INHIBITION is on record as 35.6%.

In the case of `Cc1nc(C)n(CC2CCCN(CC(=O)NC3CCOCC3)C2)n1` (stereo not drawn), the INHIBITION is -17%.

For the compound `O=C1NC[C@H]2CN(Cc3ccccn3)CCN12`, the INHIBITION was found to be -17.2%.

As to `CCC(Cn1ccnc1)n1cnc2scc(C)c2c1=O` (stereo not drawn), the INHIBITION stood at 14.9%.

With `Cc1ccc2nc(-c3nc4c([nH]3)CCCNC4=O)cn2c1`, the INHIBITION worked out at -87.9%.

Regarding `c1ccc(Cc2nnc(CN3CCn4c(nnc4C4CC4)C3)o2)cc1`, the INHIBITION was found to be 21.5%.

Consider `NCC(=O)N1CCCC(c2cncc(Nc3ncccn3)n2)C1` (stereo not drawn), for which the INHIBITION came out at 51.7%.

Consider `CNC(=O)[C@@H]1C[C@H]2CN(Cc3ccc(C)s3)C[C@H]2N1C(C)=O`, for which the INHIBITION is given as 34.6%.

For the compound `Clc1ccc(-c2ccc(C3CNCCO3)nc2)cc1` (stereo not drawn), the INHIBITION is recorded as 94.6%.

With `CC(=O)Nc1ccc(OCc2noc(C(=O)N3CCCCCC3)n2)cc1`, the INHIBITION amounted to 64.7%.

As to `COCCN1C[C@H]2[C@@H](C1)N(C(=O)c1cccc(OC)c1)CC[C@H]2OC`, the INHIBITION turned out to be 9.63%.

As to `CN(C)CC(Nc1nc(N)nc2c1CCNCC2)c1ccccc1` (stereo not drawn), the INHIBITION was found to be 72.7%.

For the compound `Cc1ccc(S(=O)(=O)N2CCCC3(CCCN3S(C)(=O)=O)C2)cc1F` (stereo not drawn), the INHIBITION is given as -21.1%.

With `CCCc1cc(C(=O)N[C@@H](CO)[C@@H](O)c2ccccc2)n(C)n1`, the INHIBITION is reported as 20.3%.

Values taken from ChEMBL document CHEMBL4513216, “Probing the Open Global Health Chemical Diversity Library for Multistage-Active Starting Points for Next-Generation Antimalarials” (ACS Infect Dis, 2020).
